From PubChem
Shown are actives, neighbours in structure and some others; about 3% of the full set was active somewhere.
PAFAH2 FP inh: PAFAH2 (human) inhibition; recombinant PAFAH2, FP-rhodamine activity probe, fluorescence polarization; inhibition, % at 3.39 µM; actives 0.99% (n = 340,000); Q99487;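 active means inhibition above the mean over all tested compounds plus 3 SD, cut at about 30% in these data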;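 further: inhibitors block probe labeling of enzyme so polarization drops; 0% = enzyme with DMSO and 100% = wells lacking PAFAH2 protein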
PP5 primary: PP5 (human) phosphatase inhibition | P53041 | purified PP5c, OMFP substrate fluorescence | inhibition, % at 6.7 µM | actives 0.18% (n = 320,000);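 active means inhibition above the campaign's mean inhibition across all tested compounds plus 3 SD, cut at about 9.5% in these data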;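 further: 0% = DMSO only and 100% = 100 µM cantharidin control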
CTSL1 counter: counter-screen for PFM18AAP inhibitors: inhibitors of F. hepatica cathepsin L1; inhibition, % at 5.96 µM; recombinant F. hepatica cathepsin L1, Z-Leu-Arg-MCA fluorescence; actives 0.49% (n = 300,000);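 active means inhibition above the mean of all tested compounds plus 3 SD, set per screening campaign, cut at about 17% in these data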;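 further: 0% = plate median of test compound wells and 100% = 1 µM Z-Phe-Ala-diazomethylketone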
PAFAH1B3 FP inh: blocks human PAF acetylhydrolase 1B catalytic subunit 3 | recombinant PAFAH1B3, FP-rhodamine probe, fluorescence polarization | actives 0.28% (n = 340,000) | inhibition, % at 3.39 µM | AID 492972;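 active means inhibition above the screen-wide average of all tested compounds plus 3 SD, cut at about 25% in these data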;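 further: 0% = enzyme with DMSO only and 100% = wells lacking PAFAH1B3 protein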
Target sequence (Q15102 whole entry, looked up): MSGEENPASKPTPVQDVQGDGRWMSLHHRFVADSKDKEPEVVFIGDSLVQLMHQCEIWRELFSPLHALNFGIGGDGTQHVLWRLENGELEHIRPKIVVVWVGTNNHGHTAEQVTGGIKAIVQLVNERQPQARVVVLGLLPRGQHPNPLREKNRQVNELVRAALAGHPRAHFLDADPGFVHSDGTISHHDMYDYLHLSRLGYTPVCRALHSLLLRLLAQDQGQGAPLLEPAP
pPAFAH FP inh: inhibitors of human plasma PAF acetylhydrolase (pPAFAH) | actives 1.5% (n = 330,000) | recombinant pPAFAH, FP-rhodamine probe fluorescence polarization | Q13093 | inhibition, % at 3.39 µM;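 active means inhibition above the mean inhibition across the screen plus 3 SD, cut at about 25% in these data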;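 further: inhibitors block binding of the rhodamine activity-based probe so polarization drops; 0% = enzyme with DMSO and 100% = wells lacking pPAFAH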
PAFAH1B2 inh: inhibitors of human PAFAH1B2; actives 1.2% (n = 340,000); P68402; inhibition, % at 3.39 µM; recombinant PAFAH1B2, FP-rhodamine activity probe, fluorescence polarization;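 active means inhibition above the mean of all tested compounds plus 3 SD, cut at about 24% in these data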;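 further: 0% = enzyme with DMSO and 100% = wells lacking PAFAH1B2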
Target sequence (P68402 whole entry, looked up): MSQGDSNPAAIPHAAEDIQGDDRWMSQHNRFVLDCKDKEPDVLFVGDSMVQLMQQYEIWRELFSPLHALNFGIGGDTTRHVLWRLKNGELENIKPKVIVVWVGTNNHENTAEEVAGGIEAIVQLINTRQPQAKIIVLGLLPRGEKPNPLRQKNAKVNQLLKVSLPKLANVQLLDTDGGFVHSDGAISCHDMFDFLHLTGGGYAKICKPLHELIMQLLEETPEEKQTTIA
PAFAH2 confirm: PAFAH2 (human) inhibition, confirmed; shares compounds with PAFAH2 FP inh; recombinant PAFAH2, FP-rhodamine activity probe, fluorescence polarization; inhibition, % at 3.39 µM; actives 65% (n = 2,300);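 active means mean inhibition over three repeats above a set limit taken from the earlier primary screen, cut at about 30% in these data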;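 further: inhibitor blocks binding of rhodamine activity probe so polarization falls; 0% = enzyme with DMSO and 100% = wells lacking PAFAH2 protein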
* = called active by the depositor; . = no result shown.

SMILES	PAFAH2 FP inh	PP5 primary	CTSL1 counter	PAFAH1B3 FP inh	pPAFAH FP inh	PAFAH1B2 inh	PAFAH2 confirm
O=[N+]([O-])c1cc(Cl)cc(/C=N/Nc2nc3ccccc3s2)c1O	65.0*	1.7	1.1	18.0	12.7	4.9	46.0*
CC1CCCC(NC(=O)COC(=O)c2cccs2)C1C (configuration not stated)	81.5*	1.4	.	3.2	2.9	0.5	85.1*
CCCC(=O)OCC1CN(Cc2ccco2)S(=O)(=O)c2c(F)cccc2O1 (configuration not stated)	25.6	.	.	-8.2	.	0.6	.
O=C(OCc1cc(=O)n2c(n1)sc1ccccc12)c1ccc(O)cc1	33.8*	0.9	1.9	4.2	4.6	-0.2	6.8
CCN(CC)S(=O)(=O)c1ccc(N2CCOCC2)c(NC(=O)Cc2cccc3ccccc23)c1	60.5*	-0.7	0.6	6.5	8.5	-6.8	45.0*
CCOc1ccccc1C(=O)OCC(=O)Nc1ccc(N2CCCCC2)cc1	36.2*	-4.6	-1.6	-4.5	22.1	4.3	28.1
O=C(O)c1cccc2c1C(=O)c1cc([N+](=O)[O-])ccc1-2	4.3	.	.	10.9	.	-4.2	.
COc1ccccc1-c1cccc([C@@H]2C[C@H]3[C@@H](CN2)CON3C)c1	1.2	.	.	6.4	.	-1.8	.
Cc1cc(OCC(=O)NC(C)c2ccccc2)ccc1[N+](=O)[O-] (configuration not stated)	-6.1	2.5	0.3	-5.4	1.0	2.1	.
Cc1ccc(C(=O)c2ccccc2C(=O)OCC(=O)NC(C)(C)C)cc1	61.7*	0.7	0.9	8.6	1.2	0.1	50.7*
CC(C)NC(=O)COC(=O)c1ccc(O)cc1	47.9*	-9.5	7.2	4.7	-4.0	3.4	24.4
COc1cccc(/C=C/C(=O)OCC(=O)Nc2ccc(Cl)c(S(=O)(=O)N(C)C)c2)c1OC	81.8*	1.4	-6.9	-2.7	7.4	-3.3	73.0*
CCOc1ccc(CN(C)C(=O)[C@H](C)NC(=O)c2ccco2)cc1OC	-3.9	-0.3	-0.9	-1.2	2.4	4.1	.
O=c1c(C(c2c(O)nc3n(c2=O)CCS3)c2cccc3ccccc23)c(O)nc2n1CCS2	36.5*	0.9	-8.4	-2.8	-4.8	3.1	26.1
CCn1nc([N+](=O)[O-])c(C(C#N)c2nc3ccccc3n2C)c(Cl)c1=O (configuration not stated)	11.4	3.4	-3.7	12.0	13.8	8.7	.
COc1cccc(/C=C/C(=O)OCC(=O)NCCC2=CCCCC2)c1OC	65.7*	.	.	-1.3	14.4	-0.9	55.4*
COc1ccc(CNc2cc(C)ccn2)cc1	6.5	0.1	0.9	1.9	1.0	1.2	.
CC1CC(C)CN(C(=O)COC(=O)c2ccc(Cl)nc2)C1 (configuration not stated)	7.1	.	.	-5.6	.	4.1	.
O=C(O)CCCN1C(=O)/C(=C\C(Cl)=C\c2ccccc2)SC1=S	60.9*	.	.	8.2	.	3.8	17.0
COc1cc(C(=O)OCC(=O)NC2CC2)ccc1OCCC(C)C	71.1*	0.6	.	4.6	15.0	-4.5	67.7*
N/C(CC1CC1(Cl)Cl)=N\OC(=O)c1ccccc1 (configuration not stated)	83.0*	-0.1	0.2	-4.2	3.3	7.5	78.1*
CCN(CC)c1ccc(NC(=O)COC(=O)Cc2ccsc2)cc1	0.6	.	.	-1.1	.	1.9	.
Cn1cccc1C(=O)NC(=O)COC(=O)c1ccc(O)cc1	52.5*	2.0	-13.7	2.0	-1.9	-0.2	45.1*
CSc1cccc(NC(=O)C2(S(=O)(=O)c3ccc(C)cc3)CC2)c1	4.9	-0.1	-4.9	4.0	3.6	3.3	.
COc1ccc(NC(=O)CN(C)C(=O)c2cccc(S(=O)(=O)N3CCN(c4ccc(F)cc4)CC3)c2)cc1	-3.4	.	.	-7.9	.	6.6	.
SMILES	PAFAH2 FP inh	PP5 primary	CTSL1 counter	PAFAH1B3 FP inh	pPAFAH FP inh	PAFAH1B2 inh	PAFAH2 confirm
O=C1CCCC(O)=C1N=Nc1ccc(Cl)c(Cl)c1	33.0*	1.3	2.9	-2.1	5.8	4.1	8.8
CCCNC(=O)COC(=O)/C=C/c1ccco1	35.7*	1.9	-4.0	2.3	0.1	6.7	28.2
CN(C)c1ccc(N2C(=O)CC(Nc3ccc(N4CCOCC4)cc3)C2=O)cc1 (configuration not stated)	5.8	1.8	0.7	-7.6	6.8	-1.2	.
O=C(Nc1cccc(S(=O)(=O)NC2=NCCCCC2)c1)c1ccc(Cl)cc1	8.4	.	.	5.1	.	5.7	.
Cc1ccc(/C(N)=N/OC(=O)c2ccc3ccccc3c2)cc1	0.2	2.0	4.1	11.4	2.0	3.3	.
Cc1nc2c(C(=O)NCCC(C)C)c[nH]n2c(=O)c1Cl	9.0	-1.0	5.5	1.8	12.5	4.1	.
S=c1[nH]nc(-c2ccncc2)n1Cc1ccccc1	4.2	-0.6	2.5	-1.7	-2.2	1.4	.
COc1cc(/C=C/C(=O)OCC(=O)Nc2cc(S(=O)(=O)N3CCCCC3)ccc2C)ccc1O	74.9*	0.6	0.8	-5.0	11.9	-1.7	78.7*
Cc1ccccc1C(=O)NC1CCN(CC(=O)NC2CCCCC2)CC1	1.8	0.5	-1.1	0.0	-0.2	4.2	.
CCN(CC)S(=O)(=O)c1ccc(Cl)c(NC(=O)COC(=O)c2cccn2C)c1	30.6*	0.7	-15.7	3.2	19.9	6.1	21.1
CCOc1ccc(C(=O)OCC(=O)Nc2ccc3c(c2)OCCO3)cc1OC	74.0*	-1.9	.	-2.8	0.4	8.3	82.7*
Cc1ccc(C(=O)NCC(=O)OCC(=O)NC2CCCC(C)C2C)s1 (configuration not stated)	47.9*	1.1	-10.7	-6.0	2.2	4.2	31.4*
O=C(NCc1ccccc1)C(=O)NCC1OCCCN1S(=O)(=O)c1cccs1 (configuration not stated)	2.2	2.9	4.6	-5.3	8.7	14.6	.
Cc1cc(NC(=O)c2ccc(Cl)c(S(=O)(=O)N3CCCCC3)c2)no1	4.3	-1.9	1.6	-2.7	6.0	3.8	.
COc1ccc(C(=O)NNC(=S)NC(=O)c2cccc([N+](=O)[O-])c2)cc1	6.5	-0.9	-0.1	-3.2	3.2	7.4	.
COc1ccc(NC(=O)CN2CCN(S(=O)(=O)c3ccc(Cl)cc3)CC2)cc1	-0.4	5.2	1.4	8.7	6.0	21.1	.
O=C(ON=C1CCN(S(=O)(=O)c2ccccc2)CC1)c1ccccc1	91.4*	0.9	-0.9	5.6	1.6	10.0	82.9*
Cc1ccc(C(=O)OCC(=O)NCc2cccs2)c(C)c1	31.7*	-1.7	-4.8	6.1	1.4	-2.6	25.0
O=c1c2ccccc2ncn1CCCSc1ccccc1	-10.1	2.2	0.9	0.1	4.0	13.1	.
CCN(CCCNC(=O)C1CCN(S(=O)(=O)N2CCC3(CC2)OCCO3)CC1)c1ccccc1	0.0	1.1	-1.9	7.0	3.3	3.4	.
COc1cc2nc(-c3ccc(Br)o3)oc(=O)c2cc1OC	53.4*	0.9	3.1	5.3	3.3	-2.2	40.9*
